Reference: PubChem BioAssay
Active and inactive are the calls of the source.

Assays:
[1] = system: Human papillomavirus type 1a protein E7 (residues 44-93); test: HPV1a E7 fragment binders on microarrays, primary screen, biochemical, small-molecule microarray, residues 44-93, 635 nm fluorescence (AID 1108); conditions: small-molecule microarray binding, fluorescence 635 nm; higher = more signal;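 also: E7 fragment applied at 1 µg/mL in TBST for 1 h at 4 C; score combines spot fluorescence with its signal to noise ratio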
[2] = modulators of HCV replicon luciferase signal, primary screen, HCV replication inhibitor project, Huh7 cells, luciferase reporter (AID 1109); conditions: 48 h, higher = more signal;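 also: huh7 hepatoma cells harbouring a luciferase neomycin HCV replicon reporter; luciferase luminescence as measure of HCV replicon replication; test concentration not given here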
[3] = molecular target: Left-right determination factor 2 (Homo sapiens) (UniProt O00292); test: LEFTY2 binders on small-molecule microarrays, primary screen, biochemical, small-molecule microarray, 635 nm fluorescence scan (AID 1110); conditions: LEFTY2 binding, higher = more signal
[4] = molecular target: Calmodulin-1 (Homo sapiens) (UniProt P0DP23); test: CALM1 binders on microarrays, EGTA buffer, profiling panel, biochemical, small-molecule microarray, Cy5-labelled CALM1 (AID 1111); conditions: Cy5-CALM1 binding fluorescence, higher = more signal;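 also: labelled calmodulin applied in Tris saline Tween buffer holding calcium plus EGTA and DTT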
[5] = molecular target: Calmodulin-1 (Homo sapiens) (UniProt P0DP23); test: calcium-bound CALM1 binders on microarrays, profiling panel, artefact control for SMM control-protein annotation, biochemical, small-molecule microarray, Cy5-labelled CALM1, plus calcium (AID 1112); conditions: Cy5-CALM1 binding fluorescence, higher = more signal;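 also: score merges spot fluorescence with signal to noise from triplicate slides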
[6] = small-molecule microarray binders of probe aWnt5a, primary screen, biochemical, biotinylated probe, 635/667 nm fluorescence (AID 1113); conditions: higher = more signal;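 also: score merges 667 nm fluorescence intensity with signal-to-noise per printed feature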
[7] = small-molecule microarray binders of probe aShh, primary screen, biochemical, biotinylated probe, 635/667 nm fluorescence (AID 1114); conditions: higher = more signal;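 also: probe is biotin-labelled aShh protein from a stem cell growth factor screen; measures binding of labelled protein to compounds printed on the slide; score merges feature fluorescence at 667 nm with signal-to-noise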
[8] = small-molecule microarray binders of probe aNog, primary screen, biochemical, biotinylated probe, 635/667 nm fluorescence (AID 1115); conditions: higher = more signal;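 also: probe is biotinylated aNog protein used at 0.15 µg/mL for 1 h at 4 C; z-score combines 667 nm fluorescence of each spot with its signal to noise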
[9] = molecular target: Torsin-1A-interacting protein 1 (Homo sapiens) (UniProt Q5JTV8); test: LAP1 binders from COS7 cell lysate, primary screen, small-molecule microarray, 635/667 nm fluorescence (AID 1116); conditions: COS7-hLAP1 lysate binding, 635 nm fluorescence, higher = more signal
[10] = molecular target: Alpha-bungarotoxin (Bungarus multicinctus) (UniProt P60615); test: alpha-bungarotoxin binders on microarray, profiling panel, artefact control for SMM control protein annotation, biochemical, small-molecule microarray, Alexa647 label, 635/667 nm fluorescence (AID 1117); conditions: alpha-BTX-A647 binding fluorescence, higher = more signal
Albumin (Bos taurus) = Albumin (Bos taurus) (UniProt P02769); test: bovine serum albumin binders on microarray, profiling panel, artefact control for SMM control protein annotation, biochemical, small-molecule microarray, Alexa647 label, 635/667 nm fluorescence (AID 1118); conditions: BSA-A647 binding, fluorescence 635 nm, higher = more signal;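 also: score merges 667 nm emission intensity and signal-to-noise per printed compound spot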
[11] = small-molecule microarray binders of probe aXIP, primary screen, biochemical, NeuroSMM set, 635/667 nm fluorescence (AID 1119); conditions: higher = more signal, called active from +8 up or from −8 down;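 also: probe is the protein aXip251-270 applied at 1 µg/mL to compound-printed slides; binding of probe to printed compounds measured as 667 nm fluorescence plus signal to noise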
[12] = small-molecule binders of probe aNOTCH3, primary screen, biochemical, small-molecule microarray, 635/667 nm fluorescence (AID 1120); conditions: higher = more signal;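 also: probe is a biotin-tagged antibody raised against NOTCH3 rather than NOTCH3 protein; score merges spot fluorescence near 667 nm with spot signal to noise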
[13] = small-molecule binders of probe aNOTCH2, primary screen, biochemical, small-molecule microarray, 635/667 nm fluorescence (AID 1121); conditions: higher = more signal;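 also: score merges feature fluorescence read at 667 nm with its signal to noise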
[14] = molecular target: Carbonic anhydrase 2 (Homo sapiens) (UniProt P00918); test: CAII small-molecule binders, profiling panel, biochemical, small-molecule microarray, Alexa647-labelled CAII (AID 1122); conditions: CAII-A647 binding fluorescence, higher = more signal
[15] = COS7 lysate on small-molecule microarray, probe aHis, 635 nm (AID 1123); conditions: COS7 cell lysate, fluorescence, higher = more signal;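 also: z-score combines 667nm fluorescence intensity with signal-to-noise per printed compound spot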
[16] = compound binding in COS7 lysate, probe aLAP1, primary screen, cell lysate, small-molecule microarray (AID 1124); conditions: probe aLAP1, fluorescence, higher = more signal;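 also: lysate comes from COS7 cells expressing LAP1 and is applied at 0.3 µg/mL; score merges spot fluorescence near 667 nm with signal-to-noise over triplicate slides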
Sam68 (KHDRBS1) = test: Sam68 small-molecule binders, primary screen, biochemical, small-molecule microarray, 635 nm fluorescence (AID 1125); conditions: small-molecule microarray binding, higher = more signal;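 also: score merges 667 nm channel intensity with signal to noise over triplicate slides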
[17] = system: Chordin-like protein 2 (CHRDL2); test: CHRDL2 small-molecule binders, primary screen, biochemical, small-molecule microarray, 635 nm fluorescence (AID 1126); conditions: small-molecule microarray binding, fluorescence 635 nm; higher = more signal;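 also: printed compound slides probed with Chrdl2 protein at 4 µg/mL for 1 h at 4 C; score merges 667 nm emission intensity with signal to noise over three replicate slides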
[18] = molecular target: Concanavalin-A (Canavalia ensiformis) (UniProt P02866); test: ConA small-molecule binders, primary screen, artefact control for SMM control protein annotation, biochemical, small-molecule microarray, Alexa647 label, 635 nm (AID 1127); conditions: ConA-A647 binding fluorescence, higher = more signal;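 also: z combines 667 nm emission intensity with signal-to-noise across three replicate slides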
Concanavalin-A (Canavalia ensiformis), sequence (P02866 whole entry, looked up): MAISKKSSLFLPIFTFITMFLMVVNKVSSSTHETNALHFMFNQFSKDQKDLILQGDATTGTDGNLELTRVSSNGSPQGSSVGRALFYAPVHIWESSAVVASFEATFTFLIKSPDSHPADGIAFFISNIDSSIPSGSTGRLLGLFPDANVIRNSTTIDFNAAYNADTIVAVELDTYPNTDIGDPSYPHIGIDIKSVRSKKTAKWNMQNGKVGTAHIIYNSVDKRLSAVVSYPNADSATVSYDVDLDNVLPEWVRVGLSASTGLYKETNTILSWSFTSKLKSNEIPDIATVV

Torsin-1A-interacting protein 1 (Homo sapiens), sequence (Q5JTV8 whole entry, looked up): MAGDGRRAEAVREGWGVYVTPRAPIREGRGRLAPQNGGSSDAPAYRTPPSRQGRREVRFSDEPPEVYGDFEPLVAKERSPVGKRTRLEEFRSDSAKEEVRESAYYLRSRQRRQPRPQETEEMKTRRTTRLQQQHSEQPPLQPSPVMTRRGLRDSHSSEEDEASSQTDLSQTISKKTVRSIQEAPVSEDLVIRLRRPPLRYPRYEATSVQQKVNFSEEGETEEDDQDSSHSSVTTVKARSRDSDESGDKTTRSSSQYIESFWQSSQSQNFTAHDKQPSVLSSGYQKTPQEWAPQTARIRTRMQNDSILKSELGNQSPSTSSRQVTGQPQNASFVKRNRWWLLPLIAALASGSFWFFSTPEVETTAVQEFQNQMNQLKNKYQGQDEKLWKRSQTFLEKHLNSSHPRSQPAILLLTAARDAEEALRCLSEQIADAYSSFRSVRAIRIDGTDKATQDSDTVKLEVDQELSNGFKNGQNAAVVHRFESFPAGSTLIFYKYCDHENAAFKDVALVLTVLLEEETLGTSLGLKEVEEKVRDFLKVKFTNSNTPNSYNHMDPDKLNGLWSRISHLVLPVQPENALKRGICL
Albumin (Bos taurus), sequence (P02769 whole entry, looked up): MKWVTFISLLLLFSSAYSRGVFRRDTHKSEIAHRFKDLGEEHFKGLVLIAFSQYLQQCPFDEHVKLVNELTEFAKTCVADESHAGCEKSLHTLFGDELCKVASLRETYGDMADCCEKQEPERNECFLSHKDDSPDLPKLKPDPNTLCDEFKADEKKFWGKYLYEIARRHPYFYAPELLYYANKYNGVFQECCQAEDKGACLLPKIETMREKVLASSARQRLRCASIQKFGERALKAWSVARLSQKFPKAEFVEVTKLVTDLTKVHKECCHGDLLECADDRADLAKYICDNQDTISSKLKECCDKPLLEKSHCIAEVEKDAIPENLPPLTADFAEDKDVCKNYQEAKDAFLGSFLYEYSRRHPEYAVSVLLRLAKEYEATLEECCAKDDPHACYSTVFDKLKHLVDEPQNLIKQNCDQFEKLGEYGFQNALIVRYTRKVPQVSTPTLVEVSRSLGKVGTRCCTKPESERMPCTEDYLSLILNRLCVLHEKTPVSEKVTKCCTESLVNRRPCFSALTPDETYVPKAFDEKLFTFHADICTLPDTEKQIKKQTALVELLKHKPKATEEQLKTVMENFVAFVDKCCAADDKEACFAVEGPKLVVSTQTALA
Left-right determination factor 2 (Homo sapiens), sequence (O00292 whole entry, looked up): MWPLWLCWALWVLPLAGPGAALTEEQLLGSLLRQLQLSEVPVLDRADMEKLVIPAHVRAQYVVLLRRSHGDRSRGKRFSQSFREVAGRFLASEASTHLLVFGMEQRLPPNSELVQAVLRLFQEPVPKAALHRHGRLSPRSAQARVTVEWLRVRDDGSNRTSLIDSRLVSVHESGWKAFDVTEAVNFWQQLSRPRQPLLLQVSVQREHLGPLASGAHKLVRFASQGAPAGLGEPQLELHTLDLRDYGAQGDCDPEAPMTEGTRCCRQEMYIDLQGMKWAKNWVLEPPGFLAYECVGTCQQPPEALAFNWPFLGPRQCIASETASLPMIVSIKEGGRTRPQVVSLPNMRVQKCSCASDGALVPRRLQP
Alpha-bungarotoxin (Bungarus multicinctus), sequence (P60615 whole entry, looked up): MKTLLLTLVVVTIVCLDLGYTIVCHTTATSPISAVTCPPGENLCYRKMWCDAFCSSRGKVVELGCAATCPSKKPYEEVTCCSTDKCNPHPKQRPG

Row | Structure (SMILES) | composite z-score [1] | z-score [2] | composite z-score [3] | composite z-score [4] | composite z-score [5] | composite z-score [6] | composite z-score [7] | composite z-score [8] | composite z-score [9] | composite z-score [10] | composite z-score (Albumin (Bos taurus)) | composite Z-score [11] | composite z-score [12] | composite z-score [13] | composite z-score [14] | composite z-score [15] | composite z-score [16] | composite z-score (Sam68 (KHDRBS1)) | composite z-score [17] | composite z-score [18]
1 | COc1ccc(C#Cc2ccc3c(c2)[C@]2(C(=O)N3)[C@H](C(=O)O)[C@H]3C(=O)O[C@H](c4ccccc4)[C@H](c4ccccc4)N3[C@@H]2c2ccccc2OCCO)cc1 | 0.263 | -2.19 | 0.694 | 1.04 | 0.604 | -0.235 | 0.0777 | 0.279 | 0.835 | 2.21 | 0.594 | 0.493 (inactive) | -0.301 | -0.0069 | 0.509 | 1.08 | 0.387 | 1.31 | 0.117 | 1.14
2 | N#Cc1ccc(C(O)C2C=CC3C(=O)NC(=O)C3N2Nc2ccc(Cl)cc2Cl)cc1 (stereo not given) | 0.544 | -0.436 | -0.535 | 1.69 | 0.635 | 0.0438 | 0.296 | 0.732 | 2.08 | 0.531 | 0.956 | 0.868 (inactive) | 0.112 | 0.132 | 0.651 | 2.94 | 1.48 | -0.0258 | -0.581 | 0.489
3 | COc1ccc([Si](C)(C)[C@@H]2[C@@H](CC(=O)N3Cc4ccccc4C[C@H]3CO)O[C@]3(C(=O)N(Cc4ccc(N5CCOC5=O)cc4)c4ccccc43)[C@H]2C)cc1 | 0.225 | -3.78 | 0.874 | -0.422 | -0.497 | -0.119 | 0.0639 | -0.339 | 1.86 | 1.42 | -0.289 | 1.54 (inactive) | 0.0803 | -0.128 | 0.624 | 1.12 | 0.313 | 1.27 | 1.26 | 1.16
4 | CCCCCCc1nc(Cc2cc(OC)c(OC)c(OC)c2)cc2c1[Si](C(C)C)(C(C)C)O[C@H]2c1ccccc1 | 0.192 | -2.41 | 0.851 | -0.0875 | -0.593 | -0.124 | 0.235 | 0.0646 | -0.142 | 0.889 | -0.261 | 0.688 (inactive) | -0.0647 | -0.166 | -0.117 | -0.327 | -0.589 | 0.523 | 0.52 | 0.118
5 | [N-]=[N+]=Nc1ccccc1C[C@@]1(C(=O)NCC(O)CO)N=C(c2ccc(OCCCO)cc2)O[C@@H]1c1ccccc1 (stereo not given in full) | 0.355 | -0.688 | -1.28 | 0.754 | 0.0985 | 0.0431 | 0.151 | 0.0308 | 1.48 | -0.422 | 0.579 | -0.362 (inactive) | -0.152 | 0.0231 | 0.719 | 2.01 | 0.353 | 0.206 | -1.26 | 0.446
6 | C=CCC(OC(C)=O)[C@@H]1[C@@H](N(Cc2ccc(-c3ccccc3)cc2)C(=O)c2cccc3ccccc23)c2cc(OCCCO)ccc2N1C(=O)Cc1ccc(OC)cc1 (stereo not given in full) | -0.69 | -0.235 | -0.526 | -0.424 | 0.618 | -0.0405 | -0.0293 | -0.202 | -0.278 | 0.313 | -0.276 | -0.064 (inactive) | 0.222 | 0.0092 | -0.208 | -0.212 | -0.338 | -0.205 | 0.475 | -0.0975
7 | CC(C)N1C(=O)c2ccccc2[C@](C)(C(=O)NCC(F)(F)F)[C@@H]1c1ccc(CO)cc1 | -0.39 | 0.164 | -1.41 | -0.625 | 0.179 | 0.0031 | -0.153 | 0.543 | 0.716 | -0.573 | -0.267 | -0.415 (inactive) | -0.407 | 0.0344 | 0.852 | 2.55 | 1.14 | -0.701 | -0.912 | -1.22
8 | COC(=O)[C@@]1(Cc2ccccc2)[C@H]2c3cc(C(=O)N(C)C)n(CCO)c3C[C@H]2CN1C(=O)c1ccccc1 | 0.56 | -0.766 | 0.145 | 2.07 | 1.27 | 0.0511 | 0.0005 | 0.623 | 0.952 | 0.723 | 1.04 | 0.335 (inactive) | 0.0259 | 0.19 | 0.958 | 3.13 | 0.877 | 1.24 | -1.44 | 1.2
9 | CC1=C([C@H](O)CCc2ccccc2)[C@H](CO)n2c(=O)n(-c3ccccc3)c(=O)n2C1 | -0.679 | -0.508 | 0.209 | -0.524 | -0.604 | -0.0685 | -0.169 | -0.0438 | -0.395 | -0.105 | -0.348 | 0.51 (inactive) | -0.187 | -0.199 | -0.3 | -0.35 | -0.603 | -0.308 | 0.443 | -0.0316
10 | COCCOC(=O)N1C(=O)[C@@]2(c3ccccc31)[C@H](c1ccc(O)cc1)N1[C@H](c3ccccc3)[C@H](c3ccccc3)OC(=O)[C@H]1[C@@H]2C(=O)N1CCCCCCC1 | 1.34 | -2.23 | 1.51 | 2.52 | 1.34 | 0.65 | 3.03 | 3.42 | 4.5 | 3.04 | 0.46 | 4.53 (inactive) | 1.98 | 0.851 | 0.863 | 3.62 | 1.18 | 1.3 | 1.58 | 1.14
11 | CC1CC/C=C\[C@H]2OC34C=CCN(c5ccc6ccccc6c5)C(=O)[C@H]3N(C(C)CO)C(=O)[C@@H]4C2C(=O)O1 (stereo not given in full) | -1.11 | -0.942 | -0.82 | -0.69 | -0.607 | -0.146 | -0.291 | -0.21 | -0.26 | -0.758 | -0.333 | -0.105 (inactive) | -0.226 | -0.181 | 0.725 | -0.976 | 0.105 | -0.849 | -0.837 | -0.654
12 | C=C(CCCC)/C(=C/C[C@H](OC(C)=O)c1cccc(OCCO)c1)c1cnc2ccccc2c1 | -0.114 | -2.3 | -0.234 | -0.437 | -0.896 | -0.0684 | 0.0723 | 0.0664 | 0.558 | 0.387 | -0.0372 | -0.325 (inactive) | -0.135 | -0.149 | 0.84 | -0.66 | -0.207 | 0.0549 | 0.466 | 0.116
